Our source for the outcome and Potency values is PubChem BioAssay (Tox21).

Results filed as inconclusive are left out. Unmarked numbers belong to inactive results. The source made the active and inactive calls. Unless noted, calls follow the shape of the dose curve; as a rule, active = well fitted curve in the direction sought with a large enough effect in the repeat runs; inconclusive = weak or mixed curves; inactive = no such curve, though single readings can be large; an effect the other way counts as inactive or inconclusive.

In assay [1] the target is Peroxisome proliferator-activated receptor delta (Homo sapiens) (UniProt Q03181). The experiment in a line: qHTS assay to identify small molecule agonists of the peroxisome proliferator-activated receptor delta (PPARd) signaling pathway (AID 743212; calls by dose curve). In a few lines: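 GeneBLAzer UAS-bla HEK293H cells carrying a PPARδ construct were exposed to compounds at 37 °C. Beta-lactamase activity was read by FRET fluorescence after 2 h at room temperature with LiveBLAzer B/G substrate.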
Background: In qHTS, concentration-response curves come from the screen itself.

Assay [2] can be described thus: qHTS assay to identify small molecule antagonists of the peroxisome proliferator-activated receptor delta (PPARd) signaling pathway - cell viability counter screen (AID 743213). Also: nearly all actives have a fitted effect of over 50% in size. Also: potency is read from the fitted curve at half-maximal effect. A digest of the protocol:
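Same-well viability: cells pre-incubated 5 h, dosed with compound plus 300 nM L165041, kept 17 h at 37 C, FRET substrate 2 h RT, then CellTiter-Glo 30 min RT and luminescence.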

Assay [3] concerns the target Peroxisome proliferator-activated receptor delta (Homo sapiens) (UniProt Q03181). The experiment in a line: qHTS assay to identify small molecule antagonists of the peroxisome proliferator-activated receptor delta (PPARd) signaling pathway (AID 743215; active = well fitted inhibition curve with a large enough effect in the signal ratio in the repeat runs, not every such curve was filed as active; the % refers to the signal ratio;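 also: cells stimulated with agonist L165041 at 300 nM final during compound exposure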; also: potency is read from the fitted curve at half-maximal effect). A digest of the protocol:
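PPARd-bla HEK293H cells (UAS-bla reporter) preincubated 5 h, then given compound plus 300 nM final L165041 agonist for 17 h at 37 C. Beta-lactamase activity read by LiveBLAzer B/G FRET substrate fluorescence after 2 h at room temperature.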

In assay [4] the target is Bile acid receptor (Homo sapiens) (UniProt Q96RI1). The experiment in a line: qHTS assay to identify small molecule antagonists of the farnesoid-X-receptor (FXR) signaling pathway (AID 743217; active = well fitted inhibition curve with a large enough effect in the signal ratio in the repeat runs, not every such curve was filed as active; the % refers to the signal ratio; also: potency is read from the fitted curve at half-maximal effect). A digest of the protocol:
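FXR-UAS-bla HEK 293T cells (beta-lactamase reporter) given compound plus chenodeoxycholic acid (50 uM final), 16 h at 37C. LiveBLAzer B/G FRET substrate added for 2 h at room temperature; fluorescence read.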

Assay [5] is described as follows: qHTS assay to identify small molecule agonists of the farnesoid-X-receptor (FXR) signaling pathway - cell viability counter screen (AID 743218). Also: nearly all actives have a fitted effect of over 45% in size. Also: potency is read from the fitted curve at half-maximal effect. In a few lines:
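FXR-UAS-bla HEK 293T cells exposed to compounds for 16 h at 37C. Cytotoxicity read in the same wells by CellTiter-Glo luminescence after 30 min at room temperature, following the beta-lactamase FRET read.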

Assay [6] addresses Bile acid receptor (Homo sapiens) (UniProt Q96RI1). The assay is described as follows: qHTS assay to identify small molecule agonists of the farnesoid-X-receptor (FXR) signaling pathway (AID 743220; active = well fitted activation curve with a large enough effect in the signal ratio in the repeat runs, not every such curve was filed as active; the % refers to the signal ratio). In a few lines:
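Beta-lactamase reporter under UAS control in GeneBLAzer FXR HEK 293T cells (5000/well) measured with LiveBLAzer FRET substrate after 2 h at room temperature. Compound exposure lasted 16 h at 37C.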

The nature of assay [7]: qHTS assay to identify small molecule antagonists of the farnesoid-X-receptor (FXR) signaling pathway - cell viability counter screen (AID 743221; active = well fitted cell-killing curve with a large enough effect in the repeat runs, not every such curve was filed as active; also: nearly all actives have a fitted effect of over 50% in size; also: potency is read from the fitted curve at half-maximal effect). A digest of the protocol:
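After a 5 h settling period, FXR-bla HEK 293T cells receive compound and chenodeoxycholic acid (50 uM final) and incubate 16 h at 37 C; CellTiter-Glo luminescence, read after 30 min at room temperature, reports cell viability.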

For assay [8], the target named is Vitamin D3 receptor (Homo sapiens) (UniProt P11473). The assay is described as follows: qHTS assay to identify small molecule agonists of the vitamin D receptor (VDR) signaling pathway (AID 743222; calls by dose curve). A digest of the protocol:
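VDR-bla cells plated 4 h at 37 C, then exposed to compounds for 16 h at 37 C. Beta-lactamase reporter activity measured by fluorescence after 2 h room-temperature loading with LiveBLAzer B/G FRET substrate.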

Assay [9] deals with Nuclear receptor ROR-gamma (Homo sapiens) (UniProt P51449). The assay is described as follows: qHTS assay to identify small molecule antagonists of the retinoid-related orphan receptor gamma (ROR-gamma) signaling pathway (AID 1159521; also: nearly all actives have a fitted effect of over 50% in size; also: potency is read from the fitted curve at half-maximal effect). A digest of the protocol: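 Decreased RORE-driven luciferase luminescence indicates antagonism. Tet-on RORγ CHO cells received compound, then 1 uM final doxycycline 2 h later; signal read after 16 h incubation.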

Assay [10] in a line: qHTS assay to identify small molecule agonists of the AP-1 signaling pathway - cell viability counter screen (AID 1159525; calls by dose curve; also: nearly all actives have a fitted effect of over 55% in size; also: potency is read from the fitted curve at half-maximal effect). A digest of the protocol:
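AP-1-bla ME-180 cells in Opti-MEM with 0.5% dialyzed FBS, compound exposure 5 h at 37 C in 15-point titration. Viability read in the same wells as ATP content by CellTiter-Glo luminescence, normalised to tetra-n-octylammonium bromide and DMSO controls.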

Assay [11] can be described thus: qHTS assay to identify small molecule agonists of the RXR signaling pathway - cell viability counter screen (AID 1159529). Also: nearly all actives have a fitted effect of over 50% in size. Also: potency is read from the fitted curve at half-maximal effect. A digest of the protocol:
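In this parallel viability measure, GeneBLAzer RXR-alpha HEK 293T cells (2% charcoal-stripped FBS) were given a 5 hr preincubation, treated with compounds 16 hr at 37 C, and read by CellTiter-Glo luminescence.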

Assay [12] can be described thus: qHTS assay to identify small molecule antagonists of the retinoic acid receptor (RAR) signaling pathway (AID 1159552; also: nearly all actives have a fitted effect of over 50% in size; also: potency is read from the fitted curve at half-maximal effect). In a few lines: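 C3RL4 RARE-luc cells, overnight plating; retinol 1 uM final added right after compound; 6 hr 37 C; luciferase read at 30 min RT.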
A short description of assay [13]: qHTS assay to identify small molecule antagonists of the retinoid-related orphan receptor gamma (ROR-gamma) signaling pathway - cell viability counter screen (AID 1159520). Also: nearly all actives have a fitted effect of over 50% in size. Also: potency is read from the fitted curve at half-maximal effect. In a few lines: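 Tet-on ROR gamma CHO cells were given compounds for 2 hr, then doxycycline hyclate at 1 uM final, and incubated 16 hr at 37 C. Viability was measured as ATP content by CellTiter-Glo luminescence.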

Assay [14] is described as follows: qHTS assay to identify small molecule antagonists of the retinoid acid receptor (RAR) signaling pathway - cell viability counter screen (AID 1159551). Also: nearly all actives have a fitted effect of over 35% in size. Also: potency is read from the fitted curve at half-maximal effect. In a few lines: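 C3RL4 RARE-luciferase cells, 1,000/well, incubated overnight, then dosed with compound plus 1 uM retinol (final). After 6 hr at 37 C, viability read by CellTiter-Glo ATP luminescence following 30 min at room temperature.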

Assay [15] can be described thus: qHTS assay to identify small molecule agonists of the AP-1 signaling pathway (AID 1159526; calls by dose curve).
Assay [16] concerns the target Retinoic acid receptor RXR-alpha (Homo sapiens) (UniProt P19793). The experiment in a line: qHTS assay to identify small molecule agonists of the RXR signaling pathway (AID 1159527; calls by dose curve; also: nearly all actives have a fitted effect of over 35% in size). In a few lines:
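16 hr incubation of compound-treated RXR-alpha-UAS-bla HEK 293T cells (2% charcoal-stripped FBS, 37 C) preceded a 2 hr room-temperature LiveBLAzer FRET substrate step and blue/green fluorescence measurement.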

The target in assay [17] is Vitamin D3 receptor (Homo sapiens) (UniProt P11473). The assay is described as follows: qHTS assay to identify small molecule antagonists of the vitamin D receptor (VDR) signaling pathway (AID 743223; active = well fitted inhibition curve with a large enough effect in the signal ratio in the repeat runs, not every such curve was filed as active; the % refers to the signal ratio; also: potency is read from the fitted curve at half-maximal effect). A digest of the protocol: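 Reporter line VDR-bla; stimulus 1alpha,25-(OH)2 vitamin D3, 3 nM final; compound co-addition, 16 h 37C/5% CO2; LiveBLAzer B/G substrate 2 h RT; fluorescence intensity.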

The nature of assay [18]: qHTS assay to identify small molecule antagonists of the vitamin D receptor (VDR) signaling pathway - cell viability counter screen (AID 743225). Also: nearly all actives have a fitted effect of over 50% in size. Also: potency is read from the fitted curve at half-maximal effect. A digest of the protocol: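 Parallel cytotoxicity test: VDR-UAS-bla HEK 293T, 3 nM (final) 1-alpha,25-dihydroxyvitamin D3 with test compound, 16 h, 37C. Endpoint is CellTiter-Glo luminescence in the same wells.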
The nature of assay [19]: qHTS assay to identify small molecule agonists of the peroxisome proliferator-activated receptor delta (PPARd) signaling pathway - cell viability counter screen (AID 743211). Also: nearly all actives have a fitted effect of over 55% in size. Also: potency is read from the fitted curve at half-maximal effect. In a few lines:
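qHTS cell viability: PPARd-bla HEK293H; 17 h cpd, 37C; CellTiter-Glo, luminescence at 30 min RT.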

The nature of assay [20]: qHTS assay to identify small molecule agonists of the vitamin D receptor (VDR) signaling pathway - cell viability counter screen (AID 743224). A digest of the protocol: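 VDR-bla cells, 4 h after plating, exposed to compounds for 16 h at 37C; viability then read in the same wells as CellTiter-Glo luminescence after 30 min at room temperature, following the bla FRET read.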

Sequence of Bile acid receptor (Homo sapiens) (Q96RI1 whole entry, looked up): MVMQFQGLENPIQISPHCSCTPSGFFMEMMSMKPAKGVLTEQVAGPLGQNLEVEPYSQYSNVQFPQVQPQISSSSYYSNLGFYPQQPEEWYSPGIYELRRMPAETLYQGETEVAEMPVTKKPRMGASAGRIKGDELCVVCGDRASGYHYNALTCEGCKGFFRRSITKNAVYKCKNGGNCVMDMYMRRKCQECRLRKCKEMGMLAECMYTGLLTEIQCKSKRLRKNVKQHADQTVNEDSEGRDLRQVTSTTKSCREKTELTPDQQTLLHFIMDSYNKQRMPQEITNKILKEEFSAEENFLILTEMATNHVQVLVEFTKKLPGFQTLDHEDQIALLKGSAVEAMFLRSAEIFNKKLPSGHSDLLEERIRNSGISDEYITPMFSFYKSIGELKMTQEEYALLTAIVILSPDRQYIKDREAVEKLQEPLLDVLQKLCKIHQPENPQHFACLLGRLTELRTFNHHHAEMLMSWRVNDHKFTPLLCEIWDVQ
Sequence of Retinoic acid receptor RXR-alpha (Homo sapiens) (P19793 whole entry, looked up): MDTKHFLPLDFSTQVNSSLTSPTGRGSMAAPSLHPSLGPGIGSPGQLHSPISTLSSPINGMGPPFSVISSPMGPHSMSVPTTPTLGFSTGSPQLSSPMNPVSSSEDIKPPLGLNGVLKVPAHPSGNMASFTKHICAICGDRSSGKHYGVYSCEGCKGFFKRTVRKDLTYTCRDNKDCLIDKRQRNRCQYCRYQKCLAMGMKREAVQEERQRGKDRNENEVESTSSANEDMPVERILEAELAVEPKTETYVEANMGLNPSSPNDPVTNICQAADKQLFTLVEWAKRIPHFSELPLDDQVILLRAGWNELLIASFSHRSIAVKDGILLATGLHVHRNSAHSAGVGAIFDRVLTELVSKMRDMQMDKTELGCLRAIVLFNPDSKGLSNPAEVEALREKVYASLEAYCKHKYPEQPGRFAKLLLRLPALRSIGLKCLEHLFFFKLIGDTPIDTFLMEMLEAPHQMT
Sequence of Peroxisome proliferator-activated receptor delta (Homo sapiens) (Q03181 whole entry, looked up): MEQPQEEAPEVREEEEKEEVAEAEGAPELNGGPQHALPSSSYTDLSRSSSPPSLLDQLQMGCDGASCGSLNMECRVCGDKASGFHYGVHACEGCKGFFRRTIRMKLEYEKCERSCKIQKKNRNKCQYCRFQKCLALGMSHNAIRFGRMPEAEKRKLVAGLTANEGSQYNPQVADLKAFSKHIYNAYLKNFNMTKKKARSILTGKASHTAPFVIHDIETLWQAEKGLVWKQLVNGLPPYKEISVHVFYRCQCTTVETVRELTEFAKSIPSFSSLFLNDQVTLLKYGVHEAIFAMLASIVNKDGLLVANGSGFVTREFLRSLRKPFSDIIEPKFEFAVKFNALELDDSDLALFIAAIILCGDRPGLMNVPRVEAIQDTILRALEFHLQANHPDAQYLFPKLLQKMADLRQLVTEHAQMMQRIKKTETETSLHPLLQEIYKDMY
Sequence of Vitamin D3 receptor (Homo sapiens) (P11473 whole entry, looked up): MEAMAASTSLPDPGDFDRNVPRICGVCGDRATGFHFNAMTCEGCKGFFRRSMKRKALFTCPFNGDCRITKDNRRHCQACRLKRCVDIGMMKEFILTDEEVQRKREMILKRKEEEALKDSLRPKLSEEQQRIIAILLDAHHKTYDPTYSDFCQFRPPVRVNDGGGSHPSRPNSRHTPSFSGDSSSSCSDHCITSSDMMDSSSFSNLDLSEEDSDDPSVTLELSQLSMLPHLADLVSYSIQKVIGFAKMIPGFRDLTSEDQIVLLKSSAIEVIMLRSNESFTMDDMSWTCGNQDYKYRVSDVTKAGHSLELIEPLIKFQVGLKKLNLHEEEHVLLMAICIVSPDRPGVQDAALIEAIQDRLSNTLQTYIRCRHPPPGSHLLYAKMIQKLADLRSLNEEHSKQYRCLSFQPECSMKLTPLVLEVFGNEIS

For the molecule `CC(O)(c1ccc(Cl)cc1)c1ccc(Cl)cc1`, the molecule was called inactive in assay [1], in assay [6] and in assay [8]. Besides, the Potency result in assay [2], in assay [3], in assay [4], in assay [5], in assay [7] and in assay [9] was “inactive” each time. For the same molecule, the Potency in assay [10] is 54.9 µM (active); in [11], 38.9 µM (active); in assay [12], 61.1 µM (active).

For `CO[Si](OC)(c1ccccc1)c1ccccc1`, the Potency result in assay [13] and in assay [14] was “inactive” in each case.

Regarding `O[Si](c1ccccc1)(c1ccccc1)c1ccccc1`, the Potency in [9] is 24.3 µM (active). The Potency entry in assay [10], in assay [15], in [11] and in [14] was “inactive” in each case.

On to `CCCOC(=O)c1ccc(O)cc1`, for which, in assay [1], the molecule was classed as inactive. Moreover, the Potency result in assay [9], in [15] and in assay [12] was “inactive” in each case.

Consider `Nc1ccc(F)c([N+](=O)[O-])c1`, for which the Potency result in assay [9], in assay [10], in [15], in assay [16], in [11] and in assay [14] was “inactive” each time.

On to `Cc1c[nH]c(=O)[nH]c1=O`, for which the Potency result in assay [9], in assay [15], in assay [11], in [14] and in [12] was “inactive” each time.

`CCn1c2ccccc2c2ccccc21`: the Potency result in [9], in assay [10], in assay [16], in [14] and in [12] was “inactive” in each case.

Take `O=[N+]([O-])c1ccc(O)c2ncccc12`: the Potency entry in assay [5], in [7], in [18], in [14] and in assay [12] was “inactive” throughout. Besides, the molecule was classed as inactive in [6]. The Potency is 9.52 µM (active) in assay [17] and 23.7 µM (active) in assay [13].

In the case of `Cc1ccc2n[nH]nc2c1`, the Potency result in assay [9], in assay [10], in assay [15], in assay [16] and in assay [11] was “inactive” each time.

Consider `O=C(CCN1CCC(c2ccccc2)C1)c1ccc2c(c1)OCCO2` (stereo not drawn), for which the Potency entry in [19], in [2], in [5], in [7], in [18] and in assay [10] was “inactive” throughout. For the same molecule, the Potency entry in assay [14] was “inactive”. The result in assay [8] was inactive. Also, the Potency in [9] was 33.5 µM (active).

With `CCN(CC)c1ccc2c(c1)Oc1cc(N(CC)CC)ccc1C21OC(=O)c2ccccc21`, the Potency entry in assay [9], in assay [10] and in assay [12] was “inactive” each time. The Potency in assay [14] was 11.9 µM (active).

Regarding `CN[C@H]1CC[C@@H](c2ccc(Cl)c(Cl)c2)c2ccc(S(N)(=O)=O)cc21`, the Potency in assay [19] was 6.92 µM (active); in assay [2] it was 12.3 µM (active); in [3] it was 34.7 µM (active); in assay [4] it was 49 µM (active); in assay [5], 13.8 µM (active); in [7], 24.5 µM (active). The Potency in [20] is 17.4 µM (active); in [18], 21.9 µM (active); in assay [9], 54.5 µM (active); in assay [11] it was 27.5 µM (active). In addition, the outcome in [8] was inactive. For the same molecule, the Potency entry in assay [10] and in [14] was “inactive” each time.

For `CC1(C)[C@H](C(=O)OCc2cccc(Oc3ccccc3)c2)[C@@H]1C=C(Cl)Cl`, the Potency result in [9], in assay [15], in assay [16], in assay [11] and in assay [14] was “inactive” in each case.
